From PubChem BioAssay (Tox21) come the findings set out here.

Where “and” joins values, the source holds several entries; their conditions need not be identical. Equal values may be shown once. Inconclusive results are not listed. Entries that show only a call come without a potency. More than one record can exist for a structure, and the calls need not agree. Calls of active or inactive are those of the source. Calls come from the whole dose curve.
Potency is the fitted concentration of half-maximal effect.

Chain of Muscarinic acetylcholine receptor M1 (Homo sapiens) (P11229 whole entry, looked up): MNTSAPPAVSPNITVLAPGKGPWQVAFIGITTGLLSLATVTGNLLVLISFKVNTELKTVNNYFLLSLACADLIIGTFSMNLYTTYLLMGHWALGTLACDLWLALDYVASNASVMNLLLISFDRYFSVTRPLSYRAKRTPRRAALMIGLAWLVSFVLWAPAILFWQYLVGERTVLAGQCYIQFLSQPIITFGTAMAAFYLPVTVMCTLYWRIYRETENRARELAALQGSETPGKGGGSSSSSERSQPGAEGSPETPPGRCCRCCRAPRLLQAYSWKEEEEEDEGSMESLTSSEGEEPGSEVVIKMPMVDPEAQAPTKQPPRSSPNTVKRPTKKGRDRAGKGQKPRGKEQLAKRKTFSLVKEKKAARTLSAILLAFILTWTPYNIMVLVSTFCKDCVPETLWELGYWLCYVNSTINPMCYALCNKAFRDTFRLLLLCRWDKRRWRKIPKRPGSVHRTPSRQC

For the assay, the target named is Muscarinic acetylcholine receptor M1 (Homo sapiens) (UniProt P11229). As to the kind of experiment: Cholinergic receptor muscarinic 1 (CHRM1) small molecule antagonists, cell-based qHTS assay (AID 1963588). Note: nearly all actives have a fitted effect of over 40% in size. The following applies: CHRM1-CHO antagonist mode, calcium flux fluorescence; series mostly up to 61.5 µM; activity, negative = inhibition: at the top concentration. The text has this:
National Center for Advancing Translational Sciences [NCATS]
Division of Preclinical Innovation [DPI]
U.S. Environmental Protection Agency [EPA]
National Institutes of Environmental Health Sciences [NIEHS]
National Toxicology Program [NTP]
U.S. Food and Drug Administration [FDA]
The CHRM1 is a muscarinic receptor. This receptor plays a crucial role in learning and memory processes and has long been identified as a promising therapeutic target for the improvement of cognitive decline in Alzheimer's disease (AD). The CHRM1-CHO cell line stably expressing human muscarinic acetylcholine receptor M1 (CHRM1) can be used for screening agonists and antagonists of interactions between CHRM1 and its ligands. The CHRM1-CHO Calcium Flux Assay is a homogeneous fluorescence-based assay for detecting the intracellular calcium level using FDSS kinetic plate reader system.
Tox21 Assay Protocol Summary:
CHRM1-CHO cells were dispensed at 1000 cells/3uL/well in 1536-well black-clear bottom plates using a Multidrop Dispenser. After the assay plates were incubated at a 37 C/5% CO2 incubator for 18 h, 3 uL of Dye Loading Buffer was transferred to the assay plate by a Flying Reagent Dispenser. The assay plates were incubated at 37 C for 1h. For antagonist mode, 23 nL of compounds dissolved in DMSO, positive controls or DMSO only was transferred to the assay plate by a pin tool. After 5 min incubation at room temperature, 1.5 uL of acetylcholine at 50nM was added to each well. The fluorescence intensity in the plates was measured using FDSS 7000EX kinetic plate reader for 3 min at 1 sec intervals. Each test compound was measured at 15 concentrations in three independent runs.
A general note: qHTS replaces the single test concentration by a dilution series.
Regarding `ClC/C=C/CCl`, the Potency entry was “inactive”.

As to `c1ccc2c(c1)Cc1ccccc1-2`, the Potency result is “inactive”.

In the case of `O=S(=O)(O)c1ccc2cc(O)ccc2c1`, the Potency entry was “inactive”.

For `CC(=O)C(=O)O`, the Potency result was “inactive”.

Turning to `CC(C)c1ccc(C(C)C)cc1`, the Potency result is “inactive”.

Regarding `CC(O)COc1ccccc1` (stereo not given), the Potency entry is “inactive”.

For the compound `Nc1cccc(C(F)(F)F)c1`, the Potency result is “inactive”.

As to `COCCOC(=O)c1ccccc1C(=O)OCCOC`, the Potency result was “inactive”.

As to `COC(=O)CCC(=O)OC`, the Potency result is “inactive”.

Turning to `CCC(=O)OC/C=C/c1ccccc1`, the Potency entry was “inactive”.

For the compound `c1ccc(Oc2ccccc2)cc1`, the Potency entry is “inactive”.

On to `O=C(O)CS`, for which the Potency result is “inactive”.

`CCn1c2ccccc2c2cc(N)ccc21`: the Potency entry is “inactive”.

Take `C=C[Si](OCCOC)(OCCOC)OCCOC`: the Potency entry is “inactive”.

Consider `C=C[C@@]1(C)CC(=O)[C@]2(O)[C@@]3(C)[C@@H](O)CCC(C)(C)[C@@H]3[C@H](O)[C@H](OC(C)=O)[C@@]2(C)O1`, for which the Potency entry was “inactive”.

Consider `CCCCOCCO`, for which the Potency result was “inactive”.

As for `Cc1cccc2n[nH]nc12`, the Potency entry is “inactive”.

`CCCCNC(N)=O`: the Potency result was “inactive”.

As to `C=CCc1ccc(OC)c(OC)c1`, the Potency result was “inactive”.

Turning to `COc1cc(C=O)ccc1O`, the Potency entry was “inactive”.

Turning to `O=C1CCCC1`, the Potency result was “inactive”.

As for `CCCCCCc1ccc(O)cc1O`, the Potency result was “inactive”.

As to `OC(CCl)CCl`, the Potency result is “inactive”.

Regarding `C=CCCCCCCCCCC`, the Potency result is “inactive”.

For `O=C(O)c1ccccc1Nc1cccc(C(F)(F)F)c1`, the “activity, negative = inhibition” value is -0.51% [at 28.3 µM] (inactive).

`c1ccc2scnc2c1`: the Potency result is “inactive”.

As to `Nc1ncnc2nc[nH]c12`, the Potency result was “inactive”.

On to `CCC(C)OC(=O)c1ccc(O)cc1` (stereo not given), for which the Potency result was “inactive”.

Consider `CCO[Si](CCCN)(OCC)OCC`, for which the “activity, negative = inhibition” value is 2.18% (inactive).

As for `COc1ccccc1O`, the Potency entry was “inactive”.

Take `CC(C)OB(OC(C)C)OC(C)C`: the Potency result is “inactive”.

As for `Nc1cc([N+](=O)[O-])ccc1C(=O)O`, the Potency result was “inactive”.

Consider `Cc1ccc(C)c(O)c1`, for which the Potency entry was “inactive”.

As for `CCCCOC(=O)CC(CC(=O)OCCCC)(OC(C)=O)C(=O)OCCCC`, the Potency result is “inactive”.

Turning to `C=CC[N+](C)(C)CC=C`, the Potency result is “inactive”.

Take `OCc1ccc(Cl)cc1Cl`: the Potency result is “inactive”.

Take `Oc1ccc2ccccc2c1N=Nc1ccccc1`: the Potency was 472 nM (active) and inactive.

On to `Cc1cccc(C)c1`, for which the Potency entry was “inactive”.

As to `CCCCCCCCCCCCCC[N+](C)(C)C`, the Potency was 941 nM (active) and 818 nM (active).

As for `c1ccc2cc(Nc3ccc(Nc4ccc5ccccc5c4)cc3)ccc2c1`, the Potency result is “inactive”.
